Assay results reported in PubChem BioAssay (NCI).
Several values for one entry are separate records, joined by “and”; a condition that tells them apart may be missing. Identical values can stand only once. This is part of a sample that, as a whole, favours compounds with a hit. Of some 83,000 tested, about 20% had one in any assay.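 Testing used 96-well plates and a 48-hour single-concentration exposure. Example: -40 means 40% of the starting cells died.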 Values without a mark were called inactive. Activity calls are given as the source filed them. How the source made its calls: active means growth percent below 10; inactive means the rest.

What follows are compounds tested on MDA-MB-468 breast (assay: NCI-60 one-dose screen, 48 h (100 = growth as untreated, 0 = no growth, -100 = all killed)). Settings: 10 µM unless noted.
Compound `COc1ccc2c(/C=C3/C(=O)NC(=S)NC3C)cc(=O)oc2c1` (stereo not drawn) has a growth of 90.4%. `COC(=O)C(=Cc1ccccc1[N+](=O)[O-])C(=O)OC` was tested, and the growth was 20.2%. In the case of `CCOC(=O)CO`, the growth is reported as 99%. `O=C(c1c[nH]c2ccccc12)c1n[nH]c(=S)n1-c1cccc(Br)c1` was tested, and the growth was 98.7%. For `O=C(NO)c1ccc(Cn2c(=O)n(-c3ccccc3F)c(=O)c3ccccc32)cc1`, the growth was -10.8% (active). For `CC(CN(C)C)CN1c2ccccc2Sc2ccccc21` (stereo not drawn), the growth was 40.2% and 73.1% and 64%. In the case of `C#Cc1cccc(Nc2ncnc3cc4c(cc23)OCCOCCOCCO4)c1`, the growth is reported as -26.7% (active). For `CCN1C(=O)N(CC)C2Nn3c(s/c(=C4\C(=O)N(CCC(C)C)c5ccccc54)c3=O)=NC21` (stereo not drawn), the growth was 11.6%. For `Cc1nc2c(=O)[nH]c(=S)[nH]c2[nH]c1=O`, the growth was 107% and 111%. Work on `N#Cc1nc(-c2ccccc2)oc1S(=O)(=O)NCC(c1ccc(Cl)cc1)N1CCCCC1` (stereo not drawn) yielded a growth of 41.4%. Work on `CC(C)(C)OC(=O)N1C(=O)c2c(c3c4ccccc4[nH]c3c3ccc4ccccc4c23)C1=O` yielded a growth of 75.6%. For `COC(=O)[C@@H](OC)[C@@H]1Cc2cc3cc(OC4CC(OC5CC(O)C(O)C(C)O5)C(O)C(C)O4)c(C)c(O)c3c(O)c2C(=O)[C@H]1OC1CC(OC2CC(OC3CC(C)(O)C(O)C(C)O3)C(O)C(C)O2)C(O)C(C)O1` (stereo partly drawn), the growth was -45.6% (active). Work on `COc1ccc2nc(C)cc(Nc3ccccc3O)c2c1` yielded a growth of 63.5%.
